15 molecules from PubChem BioAssay can be followed below.

Assay [1] has as its system Wnt5a (protein binding on small-molecule microarray). In words: Wnt5a binders on small-molecule microarray, primary screen, biophysical, 635/667 nm fluorescence (AID 1142).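 Further: fluorescence read at 667 nm with signal to noise per printed feature.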 The following applies: 635 nm fluorescence, higher = more signal.
A short description of assay [2]: cell viability in Huh7 cells, primary screen, cytotoxicity control for HCV replication inhibitor project, CellTiter-Glo luminescence, basal, 48 h (AID 1143).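 Further: Huh7 hepatoma cells carrying a hepatitis C replication reporter with no stimulus; test concentration not given here.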 The following applies: Huh7 HCV replicon, higher = more signal, called active from +8 up or from −8 down. In general terms: ATP-based viability assays read luminescence as a measure of living cells.
The nature of assay [3]: P. aeruginosa biofilm formation inhibitors, primary screen, PAO1 strain, BacTiter-Glo luminescence, LB-PBS (AID 1144). As to conditions: 12 h, higher = more signal.
Assay [4] can be described thus: CREB reporter modulators without forskolin, primary screen, cell-based, PC12, CRE-LacZ reporter, unstimulated (AID 1145). As to conditions: no forskolin, luminescence, 4.5 h, higher = more signal, called active from +8 up or from −8 down.
Assay [5] can be described thus: CREB reporter modulators under forskolin, primary screen, cell-based, PC12, CRE-LacZ reporter, forskolin-stimulated (AID 1146).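 Further: PC12 cells with 6xCRE LacZ reporter stimulated by forskolin 10 µM; beta-galactosidase reporter signal reflecting CREB driven transcription.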 As to conditions: luminescence, 4.5 h, higher = more signal, called active from +8 up or from −8 down.
Assay [6] concerns the target Streptavidin (Streptomyces avidinii) (UniProt P22629). In words: streptavidin binders on small-molecule microarray, primary screen, artefact control for SMM compound annotation, biophysical, 635/667 nm fluorescence (AID 1147).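 Further: signal reflects streptavidin binding to arrayed compounds as a control protein.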 The following applies: streptavidin binding, higher = more signal.
Assay [7] can be described thus: small-molecule binders of probe aInhba, primary screen, biochemical, small-molecule microarray, 635/667 nm fluorescence (AID 1148).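 Further: score merges 667nm spot fluorescence with signal-to-noise for antibody binding to printed compounds.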 As to conditions: higher = more signal.
In assay [8] the target is Torsin-1A (Homo sapiens) (UniProt O14656). In words: torsin A binders from cell lysate, primary screen, small-molecule microarray, wild-type, 635/667 nm (AID 1149). The following applies: COS7 hTOR1A-WT lysate, 635 nm fluorescence, higher = more signal.
Chain of Torsin-1A (Homo sapiens) (O14656 whole entry, looked up): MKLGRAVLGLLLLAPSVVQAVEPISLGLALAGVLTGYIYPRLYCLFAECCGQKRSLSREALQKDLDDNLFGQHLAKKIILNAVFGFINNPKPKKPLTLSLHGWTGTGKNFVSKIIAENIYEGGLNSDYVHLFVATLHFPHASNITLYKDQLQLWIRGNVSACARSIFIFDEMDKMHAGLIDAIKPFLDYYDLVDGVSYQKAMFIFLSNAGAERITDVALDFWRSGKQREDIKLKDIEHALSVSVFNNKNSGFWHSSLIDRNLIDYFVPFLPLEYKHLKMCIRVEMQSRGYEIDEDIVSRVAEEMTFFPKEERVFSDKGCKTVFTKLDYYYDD
For assay [9] the target is unchanged. In words: small-molecule binders of mutant TOR1A in lysate, primary screen, cell lysate, small-molecule microarray, COS7 lysate, 635/667 nm fluorescence (AID 1150).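 Further: score pools 667 nm emission and signal to noise measuring lysate protein binding.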 As to conditions: COS7 hTOR1A mutant lysate, 635 nm fluorescence, higher = more signal.
In assay [10] the test system is Sonic hedgehog protein (Shh). In words: small-molecule binders of Shh protein, primary screen, biochemical, small-molecule microarray, 635/667 nm fluorescence (AID 1151).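 Further: Shh protein binding to compounds spotted on small-molecule microarray slides; score combines spot fluorescence intensity with signal-to-noise across triplicate slides.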 As to conditions: small-molecule microarray binding, 635 nm fluorescence; higher = more signal.

The source made the active and inactive calls. Unless noted, how the calls were made is not given here.

Chain of Streptavidin (Streptomyces avidinii) (P22629 whole entry, looked up): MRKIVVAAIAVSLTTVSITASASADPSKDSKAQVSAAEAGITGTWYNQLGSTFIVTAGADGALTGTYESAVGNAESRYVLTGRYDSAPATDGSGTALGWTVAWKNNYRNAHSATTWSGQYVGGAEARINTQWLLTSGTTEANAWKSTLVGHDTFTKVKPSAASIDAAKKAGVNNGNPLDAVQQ

On to `C=CC[C@]1(C(=O)NCC(O)CO)COC(c2ccc(OCCCO)cc2)=N1` (stereo not given in full), for which the composite z-score was 0.359 in assay [1]; -0.486 in assay [6]; 0.109 in assay [7]; 0.185 with Torsin-1A (Homo sapiens) [8]; 1.03 with Torsin-1A (Homo sapiens) [9]; -0.495 in assay [10]. Also, the z-score in assay [2] was 0.154 (inactive); in assay [3] it was -0.055 (inactive); in assay [4], 0.792 (inactive); in [5] it was -0.282 (inactive).
In the case of `CCCNC(=O)[C@@]1(Sc2ccc(C)cc2)CC(=O)N(Cc2ccccc2Cl)[C@@H]1c1ccc(CO)cc1I`, the composite z-score in assay [1] was -0.618; in assay [6], -0.255; in assay [7], 0.216; with Torsin-1A (Homo sapiens) [8] it was -1.61; in the assay with Torsin-1A (Homo sapiens) [9] it was -1.42; in assay [10], -0.537. Moreover, the z-score in [2] is -1.23 (inactive); in assay [3], 0.0611 (inactive); in assay [4] it was 0.479 (inactive); in assay [5], 1.44 (inactive).
On to `CC(C)C(CO)N1C(=O)[C@@H]2C3C(=O)OCCC/C=C\[C@H]3OC23C=CCN(Cc2ccccc2)C(=O)[C@@H]13` (stereo not given in full), for which the composite z-score was 0.0204 in assay [1]; -1.14 in assay [6]; 0.0212 in assay [7]; 0.662 with Torsin-1A (Homo sapiens) [8]; 0.825 in the assay with Torsin-1A (Homo sapiens) [9]; 0.855 in assay [10]. Moreover, the z-score in [2] is -0.294 (inactive); in assay [3], 2.31 (inactive); in assay [4], 0.601 (inactive); in assay [5], 0.312 (inactive).
In the case of `C[C@@H]1ON(c2ccc(I)cc2)[C@H](c2cccc(NC(=O)OCC3c4ccccc4-c4ccccc43)c2)[C@H]1C(=O)N1C(=O)OC[C@H]1Cc1ccccc1`, the composite z-score is 0.0217 in assay [1]; 0.226 in assay [6]; -0.0893 in assay [7]; 0.579 with Torsin-1A (Homo sapiens) [8]; -0.0059 in the assay with Torsin-1A (Homo sapiens) [9]; 0.851 in [10]. Also, the z-score was -0.659 (inactive) in assay [2], -0.215 (inactive) in assay [3], 2.13 (inactive) in [4] and -0.0677 (inactive) in [5].
On to `CCCCC(O)C1C=CC2C(=O)N(c3ccccc3)C(=O)C2N1Nc1ccc(C#N)cc1` (stereo not given), for which the composite z-score in assay [1] was -0.0416; in assay [6] it was 0.718; in assay [7], 0.545; in the assay with Torsin-1A (Homo sapiens) [8] it was 0.242; in the assay with Torsin-1A (Homo sapiens) [9], 0.179; in [10] it was -0.492. The z-score in assay [2] is 0.739 (inactive); in assay [3], -1.25 (inactive); in [4], 0.632 (inactive); in assay [5], 0.719 (inactive).
For the molecule `NC(=O)N1C(=O)C2C(C1=O)C1C=C(CCCO)C2C(c2ccc(CN3CCCC3)cc2)N1Cc1cc2c(cc1Br)OCO2` (stereo not given), the composite z-score is -0.0793 in [1]; -0.0077 in [6]; -0.322 in [7]; 0.283 with Torsin-1A (Homo sapiens) [8]; 0.479 in the assay with Torsin-1A (Homo sapiens) [9]; 1.13 in assay [10]. Besides, the z-score in assay [2] was -1.34 (inactive); in assay [3] it was -0.607 (inactive); in [4], -0.205 (inactive); in [5], -0.274 (inactive).
In the case of `CC1=C([C@H](O)CCc2ccccc2)[C@H](CO)n2c(=O)n(-c3ccccc3)c(=O)n2C1`, the composite z-score was -0.0682 in assay [1]; -0.141 in assay [6]; -0.202 in assay [7]; 0.217 in the assay with Torsin-1A (Homo sapiens) [8]; -0.485 with Torsin-1A (Homo sapiens) [9]; 0.359 in assay [10]. Besides, the z-score was -1.13 (inactive) in [2], -1.21 (inactive) in assay [3], 0.399 (inactive) in [4] and 0.0978 (inactive) in assay [5].
On to `C=CCN1C(=O)[C@@]2(O[C@@H](CCn3cc([C@H](O)c4ccccc4)nn3)[C@H]([Si](C)(C)c3ccc(OC)cc3)[C@H]2C)c2cc(N3C(=O)c4cccc5cccc3c45)ccc21`, for which the composite z-score is -0.654 in assay [1]; -0.253 in assay [6]; -0.128 in assay [7]; -0.488 in the assay with Torsin-1A (Homo sapiens) [8]; -0.462 with Torsin-1A (Homo sapiens) [9]; -0.339 in assay [10]. The z-score in assay [2] was -3.71 (inactive); in assay [3], -0.119 (inactive); in [4], 9.39 (active); in assay [5], -0.592 (inactive).
`Cc1ccc(S[C@]2(C(=O)NCCCN(C)C)CC(=O)N(C3Cc4ccccc4C3)[C@@H]2c2ccc(CO)cc2I)cc1`: the composite z-score in assay [1] is -0.283; in assay [6], 0.372; in [7], -0.182; in the assay with Torsin-1A (Homo sapiens) [8], -1.5; in the assay with Torsin-1A (Homo sapiens) [9], -1.04; in [10], -0.348. The z-score was -1.5 (inactive) in assay [2], 0.505 (inactive) in [3], 0.155 (inactive) in [4] and 2.5 (inactive) in assay [5].
Regarding `CCCc1cc2c(n1CCc1ccc(Cl)cc1)C(C)C1CN(C(=O)c3ccccc3)C(C)(C(=O)OC)C21` (stereo not given), the composite z-score is 0.689 in [1]; 1.93 in [6]; -0.0736 in [7]; -0.103 with Torsin-1A (Homo sapiens) [8]; 0.947 with Torsin-1A (Homo sapiens) [9]; -0.264 in assay [10]. For the same molecule, the z-score was -3.68 (inactive) in assay [2], 0.188 (inactive) in assay [3], 1.16 (inactive) in assay [4] and 4.57 (inactive) in assay [5].
`C=C(/C(=C/C[C@@H](OC(C)=O)c1cccc(OCCO)c1)c1cnc2ccccc2c1)C(C)C`: the composite z-score in [1] stood at 1; in assay [6] it was 0.208; in [7], 0.0013; in the assay with Torsin-1A (Homo sapiens) [8], 1.83; in the assay with Torsin-1A (Homo sapiens) [9], 1.29; in assay [10], 2.05. The z-score was -1.69 (inactive) in assay [2], -1.04 (inactive) in assay [3], 0.769 (inactive) in assay [4] and 1.32 (inactive) in assay [5].
Take `COC(=O)C1(Cc2ccccc2)C=C2C(=C(C)C(=O)C2C)CN1` (stereo not given): the composite z-score in assay [1] was 0.266; in assay [6], 0.621; in [7], 0.155; with Torsin-1A (Homo sapiens) [8] it was 0.103; in the assay with Torsin-1A (Homo sapiens) [9] it was 0.0914; in assay [10], -0.691. Moreover, the z-score is -0.723 (inactive) in [2], 0.454 (inactive) in assay [3], 0.0075 (inactive) in [4] and 0.727 (inactive) in assay [5].
For `O=C1O[C@@H](c2ccccc2)[C@@H](c2ccccc2)N2[C@@H](c3ccccc3OCCO)[C@]3(C(=O)Nc4ccc(C#CCCO)cc43)[C@@H](C(=O)NC[C@H](O)c3ccccc3)[C@H]12`, the composite z-score in assay [1] was 0.381; in [6], 1.63; in assay [7], 1.17; with Torsin-1A (Homo sapiens) [8] it was 1.49; with Torsin-1A (Homo sapiens) [9], 1.86; in assay [10], 1.94. Also, the z-score in assay [2] was -0.908 (inactive); in assay [3], 0.191 (inactive); in assay [4], -0.402 (inactive); in [5], 0.717 (inactive).
`COc1ccc([Si](C)(C)[C@H]2[C@H](CCO)O[C@@]3(C(=O)N(Cc4cccc(N5C(=O)c6ccccc6Oc6ccccc65)c4)c4ccccc43)[C@@H]2C)cc1`: the composite z-score in assay [1] is 0.0511; in assay [6], 0.4; in assay [7], -0.05; with Torsin-1A (Homo sapiens) [8], -0.412; in the assay with Torsin-1A (Homo sapiens) [9], -0.54; in assay [10], 0.734. Moreover, the z-score in assay [2] was -6.96 (inactive); in [3], -0.365 (inactive); in assay [4], 0.716 (inactive); in assay [5], -1.1 (inactive).
For `C=CCOC(=O)[C@@H]1[C@H]2C(=O)O[C@H](c3ccccc3)[C@H](c3ccccc3)N2[C@H](c2ccc(OCCOC(=O)[C@H]3C[C@H]4C(=O)N[C@@H](CCCCN(C)C)C(=O)N4[C@H]3c3ccc(O)cc3)cc2)[C@@]12C(=O)Nc1ccc(I)cc12`, the composite z-score in assay [1] is 0.374; in assay [6], 0.433; in assay [7], 0.0895; with Torsin-1A (Homo sapiens) [8], 1.18; with Torsin-1A (Homo sapiens) [9] it was 0.9; in assay [10], 1.98. The z-score in [2] was -1.29 (inactive); in [3], -0.852 (inactive); in assay [4] it was -0.118 (inactive); in assay [5], 2.13 (inactive).
